Measured values: publication PMC4336329 (PLoS ONE, 2015)
Hit rate of the full screen: of about 310,000 compounds, about 14,000 (4.5%) showed an effect of 50% or more. The effect is printed as a negative number. What follows is part of a selection rich in strong results, with near analogues and random picks from the rest.

Target: human ether-à-go-go-related gene (hERG) potassium channel (human, UniProt Q12809)
Test: primary screen, population patch clamp on CHO cells stably expressing hERG; higher = less effect of the substance
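Note: peak tail current of the secondary pulse compared with the same well before compound.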

Sequence of human ether-à-go-go-related gene (hERG) potassium channel (Q12809 whole entry, looked up): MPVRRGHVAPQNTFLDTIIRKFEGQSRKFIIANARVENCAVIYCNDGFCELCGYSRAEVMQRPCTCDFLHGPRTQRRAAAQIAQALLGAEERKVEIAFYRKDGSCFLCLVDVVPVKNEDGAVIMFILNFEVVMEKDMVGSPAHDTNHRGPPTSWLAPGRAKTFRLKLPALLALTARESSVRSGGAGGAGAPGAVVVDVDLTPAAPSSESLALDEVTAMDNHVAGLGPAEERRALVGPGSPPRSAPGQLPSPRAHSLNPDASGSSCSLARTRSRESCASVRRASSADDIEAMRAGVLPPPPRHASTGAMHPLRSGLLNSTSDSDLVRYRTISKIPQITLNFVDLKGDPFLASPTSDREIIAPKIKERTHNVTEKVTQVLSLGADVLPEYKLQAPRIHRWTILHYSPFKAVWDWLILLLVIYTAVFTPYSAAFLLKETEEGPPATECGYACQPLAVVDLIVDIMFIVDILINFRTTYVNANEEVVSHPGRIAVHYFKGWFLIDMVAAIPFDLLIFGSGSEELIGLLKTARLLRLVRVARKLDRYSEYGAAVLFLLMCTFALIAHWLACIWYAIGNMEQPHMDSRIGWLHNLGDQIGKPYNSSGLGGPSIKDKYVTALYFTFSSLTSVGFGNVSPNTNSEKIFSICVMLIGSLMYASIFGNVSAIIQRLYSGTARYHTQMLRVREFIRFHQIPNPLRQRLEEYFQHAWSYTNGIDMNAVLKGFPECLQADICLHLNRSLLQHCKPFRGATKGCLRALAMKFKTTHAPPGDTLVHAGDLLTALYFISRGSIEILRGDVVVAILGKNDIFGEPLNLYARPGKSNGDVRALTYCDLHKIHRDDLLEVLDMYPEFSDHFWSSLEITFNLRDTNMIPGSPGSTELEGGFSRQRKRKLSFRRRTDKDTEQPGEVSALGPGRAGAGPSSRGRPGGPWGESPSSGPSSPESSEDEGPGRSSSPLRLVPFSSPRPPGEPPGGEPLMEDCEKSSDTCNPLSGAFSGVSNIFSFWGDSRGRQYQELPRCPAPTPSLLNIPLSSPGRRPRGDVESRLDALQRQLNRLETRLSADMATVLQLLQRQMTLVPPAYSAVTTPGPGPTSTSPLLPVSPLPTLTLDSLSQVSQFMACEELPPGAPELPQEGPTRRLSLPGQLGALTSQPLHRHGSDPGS

Structure (SMILES)	hERG current change (%, negative = inhibition) at 10uM [%]
Cc1cccn2c(=O)c(/C=C(\C#N)S(=O)(=O)c3ccccc3)c(N3CCCCC3)nc12	9.28
O=[N+]([O-])c1ccc(NC(=S)N/C(=N/CS(=O)(=O)c2ccccc2)c2ccccc2)cc1	-25.1
O=C(Nc1nccs1)c1cccc(NC(=O)C(F)(F)F)c1	-5.07
COc1ccc(CCNCc2ccc(SC)cc2)cc1	-73.2
CCCCn1c(SCc2ccccn2)nc2c1c(=O)n(C)c(=O)n2C	-8.02
Cn1c(C(=O)NCc2ccccn2)cc2c(=O)n3ccccc3nc21	-1.42
CCn1c(SCC(=O)Nc2ccc3c(c2)OCCO3)nnc1-c1ccccn1	-16.1
COC(=O)c1ccccc1NC(=O)CN1CCN(C23CC4CC(CC(C4)C2)C3)CC1	-77.5
O=C(CSc1nc2cc(Cl)ccc2s1)c1ccco1	2.2
O=C(c1ccccc1)N1CCN(C(=S)NCc2ccc3c(c2)OCO3)CC1	-59.4
O=C(CSc1nnc2ccc(-c3ccc(F)cc3)nn12)N1CCCC1	-13.5
Cc1cc(Br)ccc1OCCCCN1CCCCC1.O=C(O)C(=O)O	-78.9
Cc1ccc(CN2CCSc3ccc(C(=O)N4CCC5(CC4)OCCO5)cc32)cc1	-49.1
CN(C(=O)CC1C(=O)NCCN1Cc1cccc(F)c1F)C1CC(C)(C)NC(C)(C)C1 (centres unmarked)	26.1
O=C(c1cccs1)N(Cc1ccc(Cl)cc1)C1CCS(=O)(=O)C1 (centres unmarked)	-41.9
CCOC(=O)C1(CCOc2ccccc2)CCN(Cc2ccc(OC)c(COC)c2)CC1	-80.2
CC(=O)NN1C(=O)c2ccccc2NC1c1ccco1 (centres unmarked)	15.7
Cl.O=C(CN1CCCCC1)c1ccc(F)cc1	1.94
CC(C)c1csc(CN2CCN(Cc3ccccc3)C(CCO)C2)n1 (centres unmarked)	-26.3
Cn1cnc([N+](=O)[O-])c1Sc1ccc(Br)cc1	-20
Cc1ccc(-c2nc3ccc(NS(=O)(=O)c4ccccc4)cc3[nH]2)o1	-47.3
COC(=O)c1coc(-c2ccc(OC)cc2)c1C(=O)OC	13.8
COc1ccc(CNC(=O)CN(Cc2ccccc2F)C(=O)c2csnn2)cc1	-32.7

Structure (SMILES)	hERG current change (%, negative = inhibition) at 10uM [%]
CCC(C(=O)Nc1ccc(C(=O)O)cc1NC(=O)C(CC)c1ccccc1)c1ccccc1 (centres unmarked)	9.71
O=C(OCC(=O)N1CCN(C(=O)c2ccco2)CC1)c1ccc(Cl)c(Cl)c1	-62.9
CC(=O)Nc1ccc(S(=O)(=O)N(CC(=O)Nc2cc(C)on2)Cc2ccc(F)cc2)cc1	-11.5
CC(=O)Oc1cc2c(cc1Cl)C(c1cccs1)CC1(CC(C)(C)NC(=S)N1)O2 (centres unmarked)	9.77
CCOc1cccc(CNCCNC(=O)c2nonc2N)c1.Cl	-7.85
CC(C)c1ccc(N(CC(=O)N/N=C/c2ccc(OC3CSC3)cc2)S(=O)(=O)c2ccccc2)cc1	12.8
Cn1c(=O)cc(SCC(=O)N2CCC3(CC2)OCCO3)c2ccccc21	-1.64
O=S(=O)(O)c1cccc(N=Nc2c(O)ccc3ccccc23)c1	16.4
Cc1ccc2cccc(S(=O)(=O)NC3CCS(=O)(=O)C3)c2n1 (centres unmarked)	-7.02
CC(/C=C1\SC(=S)N(CCC(=O)Nc2cccc(C(=O)O)c2)C1=O)=C\c1ccccc1	10.9
Cc1cccc(Cn2c(N3CCc4ccccc4C3)nc3c2c(=O)[nH]c(=O)n3C)c1	-4.89
N#CCCn1cc(C=C2C(=O)NC(=O)NC2=O)c(-c2ccccc2)n1	25.2
Cl.O=C(O)CCNc1nc(-c2ccccc2)nc2ccccc12	2.17
COc1cc2ccccc2cc1C(=O)N(CCN(C)C)c1nc2c(C)cccc2s1.Cl	19.2
O=c1cc(-c2ccccc2)oc2ccccc12	-4.17
CN1C[C@@H]2C[C@@H](C3=Cc4cc(Cl)ccc4OC3)N3CCC[C@@]23C1=O	-32.7
COc1ccc(OC)c(N(CC(=O)Nc2ccc3c(c2)OCCO3)S(C)(=O)=O)c1	9.64
COc1ccc(C(CNC(=O)c2ccc(Cl)c(S(=O)(=O)N3CCCC3)c2)N2CCCC2)cc1 (centres unmarked)	-57.6
CNS(=O)(=O)c1cccc(C(=O)NCC2(N3CCCCC3)CCCCC2)c1	-18.3
CCn1c2ccccc2c2cc(/C=N/O)ccc21	40.6
Cc1ccc(OC(=O)c2ccc(N3CCOCC3)c([N+](=O)[O-])c2)cc1	-4.31
Brc1ccc(CN2CCN(c3ccccc3)CC2)o1	13.8
CC(C)(C)NS(=O)(=O)c1cccc(S(=O)(=O)c2cccc(S(=O)(=O)NC(C)(C)C)c2)c1	-35.3

Structure (SMILES)	hERG current change (%, negative = inhibition) at 10uM [%]
CCn1c(/C=C/c2cc[n+](C)cc2)nc2ccccc21.[I-]	15
COc1ccc(N2CCN(CCCNC(=O)C3CCCN(S(=O)(=O)c4c(C)n[nH]c4C)C3)CC2)cc1 (centres unmarked)	8.03
COc1ccc(NC(=O)CN2CC(c3ccccc3)CC2=O)cc1OC (centres unmarked)	8.33
CCOc1ccc(-n2c(SCC(N)=O)nnc2-c2cccnc2)cc1	-5.57
CCN(CC)S(=O)(=O)c1ccc(S(=O)(=O)N(CC(=O)Nc2ccccc2)CC2CCCO2)cc1 (centres unmarked)	-18.6
Cc1ccccc1NCN1C(=O)C2C3C=CC(C3)C2C1=O (centres unmarked)	6.34
CCN1CCN(C(=O)c2ccc(COc3cccc(Cl)c3)o2)CC1	-23.7
CC1CN(c2ccc([N+](=O)[O-])c3cccnc23)CC(C)N1 (centres unmarked)	-33.4
COc1ccc(OCC(=O)Nc2ccc3c(c2)nc(CCN2CCCCC2)n3C)cc1	-65.5
Cc1ccc2occ(/C=N/NC(=O)[C@@H](N)Cc3ccccc3)c(=O)c2c1.Cl	-22.5
COc1cc(O)c(C(CCN2CCCCC2)c2ccc3c(c2)OCO3)c(OC)c1 (centres unmarked)	-78.3
CCOCCn1c(SC(C)C(C)=O)nc2c1c(=O)[nH]c(=O)n2C (centres unmarked)	-42.8
CCOc1cccc(CN2CCC(CCC(=O)NC3CC3)CC2)c1O	-70.3
Nc1nnc(SCC(=O)Nc2cccc(S(=O)(=O)N3CCOCC3)c2)s1	24.1
CN(C)c1nc(NCc2ccccc2)nc(N/N=C/c2ccc(Br)cc2)n1	13.3
Cc1ccc(CN2C(=O)c3ccccc3Sc3ccc(C(=O)NCCN4CCOCC4)cc32)cc1	-15.2
COc1ccc(-n2c(N)c(C(=O)NCc3ccco3)c3nc4ccccc4nc32)cc1OC	16.7
COc1cc(Cn2nnc3ccccc32)cc(Br)c1O	3
Clc1ccc(C2[C@H]3CN(CC4CCCCC4)[C@H](c4ccccc4)C34CC2(c2cccnc2)C4)cn1 (some centres unmarked)	-26.1
CC(C)Cc1ccc(C(C)C(N)=NCCc2ccccc2)cc1.Cl (centres unmarked)	-67.5
O=c1[nH]c(=O)n(Cc2ccc(Oc3ccccc3)cc2)cc1Br	-1.61
C[C@]12C[C@H](O)[C@H]3[C@@H](CCC4=CC(=O)CC[C@@]43C)[C@@H]1CC[C@@H]2C(=O)CO	0.529
CN(C)S(=O)(=O)N1CCN(CC(O)COc2ccc(-c3ccccc3)cc2)CC1 (centres unmarked)	-27.3

Structure (SMILES)	hERG current change (%, negative = inhibition) at 10uM [%]
COc1ccc(CNC(=O)CCCn2ccc3cc(S(=O)(=O)N4CCCC4)ccc32)cc1	-52
Cc1ccc2cccc(Oc3ncnc4scc(-c5ccc(Cl)cc5)c34)c2n1	3.87
CCn1ccnc1CN(C)C(=O)c1ccc(OC2CCN(CCc3ccccc3)CC2)cc1	-24.8
Cl.O=C(NCCCN1CCOCC1)c1ccc(Cl)c(S(=O)(=O)N2CCCCCC2)c1	-50.6
COc1ccccc1C(=O)N/C(=C/c1ccc(Br)cc1)C(=O)N1CCCC1	-48.9
CC1(C(=O)NCC2CCCO2)Oc2cccnc2NC1=O (centres unmarked)	5.86
CCc1nc(SCC(=O)O)c2c3c(sc2n1)COC(C)(C)C3	23.2
COc1ccc(CCNC(=O)C2=CC=CN3CCS(=O)(=O)N=C23)cc1	-7.92
COc1ccc(NS(=O)(=O)c2cc3c(cc2C)NC(=O)CO3)c(OC)c1	-15.3
COc1ccccc1N1CCN(C2CCCN(C(=O)c3oc(C)cc3C)C2)CC1 (centres unmarked)	-47.9
O=C(CCn1c(=O)[nH]c2ccccc2c1=O)N1CCN(c2cccc(C(F)(F)F)c2)CC1	-43
Cc1cc(SCC(=O)OCC(=O)N2CCN(C(=O)c3ccco3)CC2)c(C)cc1Br	-50.2
CCCCN1C(=O)C(=O)N(CC(=O)Nc2sc(CC)cc2C(=O)OCC)C1=O	-10
O=C(NC(=S)N1CCN(c2ccc([N+](=O)[O-])cc2)CC1)c1ccc(F)cc1	-58.5
COc1ccc(CC(=O)NCC2CCCN(Cc3ccc(SC)cc3)C2)cc1 (centres unmarked)	-67.5
CCOC(=O)C1CCN(C(=O)C2CCN(S(=O)(=O)CC)CC2)CC1	-2.7
CCN(CC)c1ccc(/C=N/NC(=O)c2cccc(S(=O)(=O)N3CCOCC3)c2)cc1	-24.4
CC(CCc1ccc(O)cc1)N(C)CCc1ccccc1 (centres unmarked)	-62.2
Oc1ccccc1-c1nc(N2CCCC2)c2ccccc2n1	-13.2
NC(=O)CC(NC(=O)c1cccc(Br)c1)c1ccc(N2CCN(c3ccc(F)cc3)CC2)c([N+](=O)[O-])c1 (centres unmarked)	-2.08
CC(=O)c1ccccc1NS(=O)(=O)c1c(C)nn(-c2ccccc2)c1C	3.03
Cl.O=C(O)c1ccc(CNCc2ccc(F)cc2)cc1	16.4
NC(=O)c1cc(S(=O)(=O)N2CCN(c3cccc(Cl)c3)CC2)cs1	28.1
